According to PubChem BioAssay AID977622 (Broad Institute, 2014):
Screen size: about 1,900 compounds; fewer than 10 were called active. Another 39% or so got no clear call; they are omitted.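 The calls were made as follows: active = Green signal of the normal strain falls at least twice as much as red signal of the resistant mutant, with overall culture growth loss under a set limit; inconclusive = no clear call, values can overlap the other calls; inactive = the rest.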 A selection follows.

Key:
[1] = wild-type E. coli growth inhibition versus h38 humanized strain – h38 mutant RFP, wild-type GFP, cherry-pick, dose response (AID 977622); conditions: activity change: E. coli mixed culture, total growth OD600 at 50 uM, at 50 µM
[2] = system: E. coli h38 humanized mutant ribosome RFP fluorescence, mixed culture, 24 h; test: as above; conditions: h38 mutant RFP at 50 uM; at 50 µM

Structure (SMILES)	activity change [1] [%]	outcome [1]	activity change [2] [%]
CCc1ccc(CN2CCCC(CNS(=O)(=O)c3ccc(OC)cc3)C2)cc1 (stereo unspecified)	-13.3	inactive	9.56
COc1ccc(OC)c(NC(=O)COc2ccc(S(=O)(=O)NC(C)C)cc2)c1	-14.2	inactive	–
O=C1CCCc2ccccc2N1Cc1ccccc1	-14.6	inactive	–
Cc1cccc(CN2C(=O)c3ccccc3Sc3ccc(C(=O)O)cc32)c1	-13.7	inactive	–
Cc1noc(C)c1NC(=O)Nc1ccc2c(c1)C(=O)N([C@@H](C)CO)C[C@@H](C)[C@H](CN(C)C(=O)Nc1ccc3c(c1)OCO3)OCCCC[C@@H](C)O2	-13.2	inactive	26.4
C=CCn1c(C)cc(C(=O)CSc2nnc(C3CC3)n2C2CC2)c1C	-20.6	inactive	-37.4
CN(C)S(=O)(=O)N1CCN(c2ccccc2Cl)CC1	-14.9	inactive	-15.7
O=C(c1ccc(-n2cccn2)cc1)N1CCc2ccccc2C1	-28.7	inactive	-27.7
Cc1onc(-c2ccccc2Cl)c1C(=O)Nc1ccc(Cl)cn1	-9.88	inactive	–
COc1cc(C#N)ccc1OCC(=O)Nc1cccc(S(=O)(=O)N2CCCC2)c1	-1.82	inactive	-20.8
COc1ccc(C2CC(=O)Oc3cc(C)cc(C)c32)cc1 (stereo unspecified)	-0.711	inactive	12.7
O=C(Nc1cc(S(=O)(=O)N2CCOCC2)ccc1N1CCOCC1)c1ccc([N+](=O)[O-])s1	-3.16	inactive	13.2
COc1ccccc1Cc1c(-c2ccc(F)cc2)nc2ccc(Br)cn12	-10.3	inactive	–
CN(C)CCNc1ncnc2c1sc1nc(N3CCCC3)c3c(c12)CC(C)(C)OC3	-21.5	inactive	-11.2
Cc1ccccc1NC(=O)c1ccccc1N(C)S(=O)(=O)c1ccccc1	-14.8	inactive	-11.7
O=C1OC[C@@H]2CCCN2C(=O)[C@@H](CC(=O)N(CCO)Cc2ccccc2)C/C=C\C[C@H]1Cc1ccc(F)cc1	-20.1	inactive	-35.1
COc1cccc(CN(C)Cc2nc(Cc3ccccc3Cl)no2)c1	-26.5	inactive	24.2
CC(CCc1ccccc1)NC(=O)CCC1CCCC1 (stereo unspecified)	-8.51	inactive	4.55
CCNC(=O)C1(C)CCCN(Cc2cccc3ccccc23)C1 (stereo unspecified)	1.55	inactive	69.8
CCS(=O)(=O)N1CCN(c2ccnc3cc(Cl)ccc23)CC1	-3.73	inactive	61.1
Cc1ccc(-n2cc(CNCCN3CCOC3=O)c(-c3ccc(F)cc3)n2)cc1	-3.42	inactive	31.2
Cc1cc(C)cc(NS(=O)(=O)c2cc(C(=O)NCc3ccccn3)ccc2Cl)c1	-24.9	inactive	-5.16
CCn1c(COc2cccc(OC)c2)nnc1SCC(=O)Nc1cc(OC)ccc1OC	-38.2	inactive	-20.2
C[C@@H]1CN([C@@H](C)CO)S(=O)(=O)c2ccc(Br)cc2O[C@H]1CN(C)C(=O)c1ccccc1	-2.07	inactive	–

Structure (SMILES)	activity change [1] [%]	outcome [1]	activity change [2] [%]
C[C@@H]1CCCCO[C@H](CN(C)C)[C@@H](C)CN([C@H](C)CO)C(=O)c2cc(NC(=O)Nc3cccc4ccccc34)ccc2O1	8.4	inactive	44.4
O=C(C[n+]1cc(-c2ccc(F)cc2)n2c1CCC2)c1cccs1	2.39	inactive	21.5
C[C@H](CO)N1C[C@H](C)[C@H](CN(C)C(=O)Nc2ccc3c(c2)OCO3)Oc2c(NC(=O)Nc3ccccc3)cccc2C1=O	-5.63	inactive	44
Cc1ccc2oc(=O)n(CCCOc3ccccc3C)c2c1	-15.8	inactive	-0.57
COc1ccc(CN2CCC3CC2c2cc(Cl)ccc23)cc1 (stereo unspecified)	-30.7	inactive	-4.61
NS(=O)(=O)c1cc(C(=O)OCC(=O)Nc2ccccc2[N+](=O)[O-])ccc1Cl	-8.81	inactive	1.48
CC(=O)Oc1ccc(N(c2ccccc2)S(=O)(=O)c2ccc(C)cc2)cc1	-32.3	inactive	–
COc1ccc(NC(=O)Nc2cccc3c2O[C@H](CN(C)S(=O)(=O)c2ccc(Cl)cc2)[C@@H](C)CN([C@@H](C)CO)C3=O)cc1	-2.69	inactive	-5.12
O=C(O)c1ccccc1Nc1cc(Cl)c2nonc2c1[N+](=O)[O-]	-25.7	inactive	–
C[C@@H]1CCCCO[C@H](CN(C)C)[C@H](C)CN([C@@H](C)CO)C(=O)c2cc(NC(=O)Nc3cccc4ccccc34)ccc2O1	4.86	inactive	1.63
COc1ccc(C#Cc2ccc([C@@H]3[C@@H](CO)N4CCCCN(C(=O)Nc5ccc(F)cc5)C[C@H]34)cc2)cc1	-49.7	inactive	97.4
Cc1cccc(Oc2ccc(NC(=O)c3ccccc3C(=O)O)cc2)c1	-16.2	inactive	–
CCOCC(=O)Nc1c(C(=O)Nc2ccc3c(c2)OCCO3)oc2ccccc12	-44.7	inactive	4.56
COc1cc2c(c(OC)c1OC)C(c1ccc3c(c1)OCO3)CC(=O)O2 (stereo unspecified)	-14.3	inactive	37.2
CCC(C)c1ccccc1NC(=O)c1cccc(-n2cnnn2)c1 (stereo unspecified)	-13.9	inactive	-4.87
CN(C)CCCN(C(=O)CCOc1ccccc1)c1nc2c(F)cccc2s1	-10.6	inactive	-7.27
CC(NC(=O)c1ccc(CS(=O)(=O)c2ccc(Cl)cc2)o1)c1ccc2c(c1)OCCO2 (stereo unspecified)	-24.9	inactive	17.5
NS(=O)(=O)c1ccc(NC(=O)c2cc(Cl)sc2Cl)cc1	0.867	inactive	13.3
CC(C)(CC(=O)O)CC(=O)NCc1c(Cl)cccc1Sc1ccc(Cl)cc1	-12.9	inactive	–
C[C@H]1CN([C@@H](C)CO)C(=O)c2c(c3ccccc3n2C)-c2ccccc2CO[C@@H]1CN(C)Cc1ccncc1	-20.6	inactive	-32.1
CCCCc1n(CC(=O)c2ccc(Cl)cc2)c2ccccc2[n+]1C	-11.8	inactive	5.85
Cc1noc(C)c1NC(=O)Nc1ccc2c(c1)C(=O)N([C@H](C)CO)C[C@H](C)[C@H](CN(C)C(=O)Nc1ccc3c(c1)OCO3)OCCCC[C@H](C)O2	-22	inactive	-9.02
Cc1cccc(-c2ccc([C@H]3[C@@H](CO)N4CCCCN(S(=O)(=O)c5ccccc5C)C[C@@H]34)cc2)c1	-22.4	inactive	18.9
